Measured values: PubChem BioAssay
Calls of active or inactive are those of the source. Cut-off read from the data, not from the text of the source, unless noted: active = inhibition above about 80%; inactive = the rest.

Columns and labels:
[1] = viability loss with induced miR-34 in A549 – imaging, A549 dox-inducible miR-34, nuclei and caspase counts, primary screen (AID 1347080;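 active = compounds whose cell count with miR-34 switched on is under 0.7 times the count with it off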); conditions: A549 miR-34 inducible, Hoechst nuclei count, 48 h
[2] = MELAS cybrid and Rieske KO viability enhancers – cell-based, MELAS cybrids, Rieske KO mouse fibroblasts, CellTiter-Glo, primary screen (AID 1508586;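 active = mean z-score across replicates of 1.96 or higher in either the MELAS or the Rieske mutant cell line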;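 note: z relative to plate mean and SD of compound and empty wells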); conditions: low glucose
[3] = growth inhibition, single agent or in combination, cell-based, chromothripsis tumors, cisplatin or BGB combos (AID 1671449); conditions: LFS_MB_P medulloblastoma cells;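 note: cells exposed for 96 hours; 0% = vehicle DMSO and 100% = killing by high DMSO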
[4] = growth inhibition, single agent and combos, cell-based, chromothripsis tumors, cisplatin or BGB combos (AID 1671450); conditions: HDN33 neuroblastoma cells, stronger effect = higher value;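 note: cells exposed to compound for four days; 0% = vehicle DMSO and 100% = cell killing by high DMSO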
[5] = growth inhibition, single agents and combos, ICB984, cell-based, cisplatin or BGB combos, synergistic combos for chromothripsis tumors (AID 1671451; call rule not given here;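 note: cells exposed for 96 hours before readout; 0% = vehicle DMSO and 100% = killing by high DMSO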); conditions: ICB984 medulloblastoma cells, drug combinations, stronger effect = higher value
[6] = growth inhibition, single agents and combos, LFS_MB_1R, cell-based, cisplatin or BGB combos, synergistic combos for chromothripsis tumors (AID 1671452); conditions: LFS_MB_1R medulloblastoma cells, stronger effect = higher value;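 note: cells exposed for 96 hours before readout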
[7] = growth inhibition, single agents and combos, HTB85, cell-based, BGB or cisplatin IC20 combos, synergistic combos for chromothripsis tumors (AID 1671453); conditions: HTB85 osteosarcoma cells, drug combinations, stronger effect = higher value;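 note: cells exposed for 96 hours before readout; 0% = vehicle DMSO and 100% = high DMSO killing control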
[8] = growth inhibition, single agents and combos, CRL2098, cell-based, BGB or cisplatin IC20 combos, synergistic combos for chromothripsis tumors (AID 1671454); conditions: CRL2098 osteosarcoma cells, drug combinations, stronger effect = higher value;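 note: cells exposed for 96 h before readout; 0% = vehicle DMSO and 100% = killing by high DMSO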
[9] = growth inhibition, single agents and combos, HD-MB03, cell-based, BGB or cisplatin IC20 combos, synergistic combos for chromothripsis tumors (AID 1671455; in the data active = inhibition above about 83%;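 note: 0% = vehicle DMSO and 100% = high DMSO as cytotoxic control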); conditions: HD-MB03 medulloblastoma cells, stronger effect = higher value
[10] = growth inhibition, single agents and combos, UWB1.289, cell-based, BGB or cisplatin combos, synergistic combos for chromothripsis tumors (AID 1671456); conditions: UWB1.289 ovarian carcinoma cells, stronger effect = higher value;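 note: cells exposed to compound for four days; 0% = vehicle DMSO and 100% = killing by high DMSO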
[11] = growth inhibition, single agents and combos, LFS_MB_2R, cell-based, cisplatin combos, synergistic combos for chromothripsis tumors (AID 1671457); conditions: LFS_MB_2R medulloblastoma cells, stronger effect = higher value;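 note: cells exposed to compound for four days before readout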
[12] = growth inhibition, MDA-MB-436, cell-based, BGB or cisplatin combos, synergistic combos for chromothripsis tumors (AID 1671458; call rule not given here;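 note: cells exposed for 96 hours; 0% = vehicle DMSO and 100% = killing by high DMSO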); conditions: MDA-MB-436 breast carcinoma growth inhibition, drug combinations, stronger effect = higher value
[13] = UWB1.289_BRCA1 ovarian cancer growth, cell-based, BGB or cisplatin combinations (AID 1671459); conditions: UWB1.289 BRCA1 ovarian carcinoma, drug combinations, stronger effect = higher value
[14] = drug combination toxicity in non-malignant astrocytes – cell-based, BGB or cisplatin IC20 combos, cytotoxicity control for chromothriptic childhood tumor combination screen (AID 1671460); conditions: Human astrocytes, viability inhibition, drug combinations, at 0.5 µM, stronger effect = higher value;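 note: cells exposed to compounds for 96 hours before viability readout; 0% = vehicle and 100% = killing control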
[15] = BT084 cell growth, single and combined drugs, ICGC_MB145, cisplatin and BGB IC40 combos (AID 1671461); conditions: BT084 medulloblastoma cells, drug combinations, stronger effect = higher value;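 note: cells exposed to drugs for 96 hours; 0% = vehicle DMSO and 100% = high DMSO full killing control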
[16] = RCMB18 cell growth, single agent and combined, cisplatin and BGB IC40 combos (AID 1671462); conditions: RCMB18 medulloblastoma cells, stronger effect = higher value;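 note: cells exposed to compound for four days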
[17] = CRL1545 cell growth, single agent and combined, cisplatin and BGB IC20 combos (AID 1671464); conditions: CRL1545 osteosarcoma cells, stronger effect = higher value;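 note: cells exposed to compound for 96 hours before readout; 0% = vehicle DMSO and 100% = high DMSO killing control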
[18] = measured here: combination with BGB IC40, at 0.05 µM
[19] = measured here: with BGB IC20 combination, at 0.5 µM
[20] = measured here: with cisplatin IC20 combination, at 0.5 µM
[21] = measured here: combination with cisplatin, at 0.5 µM
[22] = measured here: combination with cisplatin, at 5 µM

O=c1[nH]c(=O)n(C2CC(O)C(CO)O2)cc1I (centres undefined)
fold change ([1]; stronger effect = lower value, cell number ratio, induced over uninduced): 0.851 (inactive)
fold change ([1]; measured here: relative caspase fold change +Dox/-Dox): 0.749
cell count ([1]; measured here: total cells with miR-34 induction, stronger effect = lower value): 6980
cell count ([1]; measured here: total cells without miR-34 induction): 8200
z-score ([2]; MELAS cybrid survival, CellTiter-Glo 48 h, stronger effect = higher value): -0.224 (inactive)
z-score ([2]; Rieske KO mouse fibroblast survival, CellTiter-Glo 72 h): -0.483
inhibition ([3]; at 0.5 µM, stronger effect = higher value): 4.71% (inactive)
inhibition ([3]; measured here: combination with BGB IC20, at 0.005 µM): 8.42%
inhibition ([3]; measured here: combination with BGB IC40, at 0.005 µM): -21.4%
inhibition [3, 18]: 12.9%
inhibition ([3]; measured here: combination with cisplatin, at 0.5 µM, stronger effect = higher value): -5.31%
inhibition ([3]; measured here: combination with cisplatin, at 5 µM, stronger effect = higher value): 2.43%
inhibition ([4]; BGB combo, at 5 µM): 9.54%
inhibition ([4]; at 0.5 µM): -18.4% (inactive)
inhibition ([4]; cisplatin combo, at 5 µM): 3.9%
inhibition [4, 19]: -28.5%
inhibition [4, 20]: -14%
inhibition ([4]; single agent, at 5 µM): 24%
inhibition ([5]; BGB IC20 combo, at 0.005 µM): -15.6%
inhibition ([5]; BGB IC40 combo, at 0.005 µM): -20.9%
inhibition ([5]; BGB IC40 combo, at 0.05 µM): -13.7%
inhibition ([5]; at 0.5 µM): -8.85% (inactive)
inhibition ([5]; cisplatin combo, at 0.05 µM): -13.7%
inhibition ([5]; cisplatin combo, at 0.5 µM): -12.8%
inhibition ([5]; cisplatin combo, at 5 µM): -9.03%
inhibition ([5]; measured here: 5 uM single agent, at 5 µM): 4.46%
inhibition ([6]; at 0.5 µM): -47.8% (inactive)
inhibition [6, 18]: -9.63%
inhibition [6, 21]: -105%
inhibition [6, 22]: -24%
inhibition ([7]; at 0.5 µM): -28.2% (inactive)
inhibition ([7]; measured here: with BGB IC20, at 0.5 µM): -26.8%
inhibition ([7]; measured here: with BGB IC20, at 5 µM): -4.26%
inhibition ([7]; measured here: with cisplatin IC20, at 0.5 µM): -39.9%
inhibition ([7]; measured here: with cisplatin IC20, at 5 µM): -31.8%
inhibition ([7]; single agent, at 5 µM): -17.4%
inhibition ([8]; at 0.5 µM): -42.2% (inactive)
inhibition ([8]; measured here: combination with BGB at IC20, at 0.5 µM): -45.9%
inhibition ([8]; measured here: combination with cisplatin at IC20, at 0.5 µM): -41.5%
inhibition ([9]; at 0.5 µM): -7.04% (inactive)
inhibition ([9]; measured here: combo with BGB at IC20, at 0.5 µM): -3.12%
inhibition ([9]; measured here: combo with cisplatin at IC20, at 0.5 µM): -7.71%
inhibition ([10]; at 0.5 µM): -5.21% (inactive)
inhibition ([10]; measured here: inhibition with BGB combination, at 0.05 µM): -13.3%
inhibition ([10]; measured here: inhibition with cisplatin combination, at 0.05 µM): -14.8%
inhibition ([11]; at 0.5 µM): -2.58% (inactive)
inhibition [11, 21]: 4.62%
inhibition [11, 22]: -3.61%
inhibition ([12]; at 0.5 µM): -9.35% (inactive)
inhibition ([12]; measured here: BGB combination, at 0.5 µM): -10.8%
inhibition ([12]; measured here: BGB combination, at 5 µM): -16.9%
inhibition ([12]; measured here: cisplatin combination, at 0.5 µM): -22.4%
inhibition ([12]; measured here: cisplatin combination, at 5 µM): -10.7%
inhibition ([13]; BGB combination, concentration series, at 5 µM): 0.385%
inhibition ([13]; at 0.5 µM): -5.4% (inactive)
inhibition ([13]; cisplatin combination, concentration series, at 5 µM): -6.29%
inhibition [14]: -11.4% (inactive)
inhibition ([14]; measured here: combo with BGB IC20): -7.44%
inhibition ([14]; measured here: combo with cisplatin IC20): -19.9%
inhibition ([15]; at 0.5 µM): -4.3% (inactive)
inhibition ([15]; cisplatin combination, at 0.5 µM): -7.3%
inhibition ([15]; cisplatin combination, at 5 µM): -44.5%
inhibition ([15]; measured here: BGB IC40 combination 0.05 uM, at 0.05 µM): 12.9%
inhibition ([15]; single agent, at 5 µM): -7.11%
inhibition ([16]; at 0.5 µM): -5.93% (inactive)
inhibition ([16]; cisplatin combo, at 5 µM): -28.2%
inhibition ([16]; measured here: BGB IC40 combination, at 0.05 µM): -1.89%
inhibition [16, 21]: -10.4%
inhibition ([16]; single agent, at 5 µM): -39.8%
inhibition ([17]; at 0.5 µM): -56.2% (inactive)
inhibition [17, 19]: -15.6%
inhibition [17, 20]: -76.5%
inhibition ([17]; single agent, at 0.05 µM): 10.9%
inhibition ([17]; single agent, at 5 µM): 6.02%
